# Test results from PubChem BioAssay.
# Where “and” joins values, the source holds several entries; their conditions need not be identical. Equal entries are not always repeated. Inconclusive results are not listed. Calls of active or inactive are those of the source.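 The calls were made as follows, unless noted: active = compounds whose cell count with miR-34 switched on is under 0.7 times the count with it off; inactive = the rest.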
# Legend:
# [1] = liver-stage malaria parasite growth inhibition, primary screen, cell-based, HepG2, luciferase luminescence, HepG2 viability (AID 624349; in the data active = parasite load remaining mostly below about 12%, no sharp cut-off; inactive = mostly above about 10%;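 also: 100% = mean of DMSO negative control wells on the same plate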); details: P. berghei liver stage in HepG2, luciferase luminescence, concentration not given here; parasite load remaining: stronger effect = lower value; viability: measured here: HepG2 viability without parasites
# [2] = stimulators of nuclear beta-catenin in C2C12, primary screen, imaging, WNT3A-conditioned medium, mouse C2C12, NPC library (AID 1117326; in the data active = nuclear beta-catenin stimulation mostly above about 4.2%, no sharp cut-off; inactive = mostly below about 10%); details: stronger effect = higher value
# [3] = stimulators of insulin release from INS-1E, primary screen, cell-based, 5 mM glucose, NPC library (AID 1117329;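 active = compound raises insulin release from rat beta cells at 5 mM glucose, no numeric limit stated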); details: rat INS-1E insulin secretion, at 10 µM, stronger effect = higher value
# [4] = growth inhibition of GSK3B-pretreated HCT116 cells – cell-based, CellTiter-Glo, 0.2 to 20 µM (AID 1117336;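 active = compounds lowering colon cancer cell viability after pretreatment blocking the GSK3B kinase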); details: HCT116 viability after GSK3B inhibitor, at 20 µM, stronger effect = higher value
# [5] = inhibition of endothelial tube formation, primary screen, imaging, VEGF stimulated, CD31 staining, tube area, NPC library (AID 1117340;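 active = compound that reduces growth-factor-driven endothelial tube area in a mixed cell culture, no cutoff stated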); details: VEGF-stimulated ADSC/ECFC co-culture, at 10 µM, stronger effect = higher value
# [6] = glucagon-like peptide 1 release enhancers, primary assay, NCI-H716 cell line, NPC library (AID 1117341;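 active = compound raises GLP1 secretion from the human gut endocrine cells, with no numeric limit stated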); details: NCI-H716 cells, at 10 µM, stronger effect = higher value
# [7] = HCT116 colon cancer cell growth inhibition, primary screen, CellTiter-Glo luminescence, NPC library (AID 1117342;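 active = compounds that lower survival of HCT116 colon cancer cells in the luminescence readout, no numeric limit stated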); details: at 20 µM (top of the series)
# [8] = CellTiter-Glo luminescent readout of SW480 viability loss, NPC library primary (AID 1117343;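 active = compounds that lower viability of the colon cancer cells in the luminescence readout, with no numeric limit stated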); details: CellTiter-Glo luminescence; at 20 µM (top of the series) unless noted
# [9] = decreased DLD-1 cellular survival, CellTiter-Glo luminescent readout, NPC compound collection, primary HTS (AID 1117346;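 active = compounds that lower survival of DLD-1 colon cancer cells in the luminescence readout, no cutoff given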); details: DLD-1 viability, CellTiter-Glo luminescence; at 20 µM (top of the series)
# [10] = sensitizers of A549 cells to miR-34 induction, primary screen, imaging, A549 dox-inducible miR-34, nuclei and caspase counts (AID 1347080); details: A549 miR-34 inducible, Hoechst nuclei count, 48 h
# [11] = target: NAD(+) hydrolase SARM1 (Homo sapiens) (UniProt Q6SZW1); assay: SARM1 TIR NADase inhibitors, cell lysate, NAD-Glo luminescence (AID 1508614;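 active = compound whose remaining NAD level is above about 45 nM, limit read from the data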;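 also: higher remaining NAD means stronger inhibition of SARM1 NADase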); details: SAM-TIR HEK293T lysate NADase, at 1 µM, stronger effect = higher value
# Chain of NAD(+) hydrolase SARM1 (Homo sapiens) (Q6SZW1 whole entry, looked up, the tested form may be a part): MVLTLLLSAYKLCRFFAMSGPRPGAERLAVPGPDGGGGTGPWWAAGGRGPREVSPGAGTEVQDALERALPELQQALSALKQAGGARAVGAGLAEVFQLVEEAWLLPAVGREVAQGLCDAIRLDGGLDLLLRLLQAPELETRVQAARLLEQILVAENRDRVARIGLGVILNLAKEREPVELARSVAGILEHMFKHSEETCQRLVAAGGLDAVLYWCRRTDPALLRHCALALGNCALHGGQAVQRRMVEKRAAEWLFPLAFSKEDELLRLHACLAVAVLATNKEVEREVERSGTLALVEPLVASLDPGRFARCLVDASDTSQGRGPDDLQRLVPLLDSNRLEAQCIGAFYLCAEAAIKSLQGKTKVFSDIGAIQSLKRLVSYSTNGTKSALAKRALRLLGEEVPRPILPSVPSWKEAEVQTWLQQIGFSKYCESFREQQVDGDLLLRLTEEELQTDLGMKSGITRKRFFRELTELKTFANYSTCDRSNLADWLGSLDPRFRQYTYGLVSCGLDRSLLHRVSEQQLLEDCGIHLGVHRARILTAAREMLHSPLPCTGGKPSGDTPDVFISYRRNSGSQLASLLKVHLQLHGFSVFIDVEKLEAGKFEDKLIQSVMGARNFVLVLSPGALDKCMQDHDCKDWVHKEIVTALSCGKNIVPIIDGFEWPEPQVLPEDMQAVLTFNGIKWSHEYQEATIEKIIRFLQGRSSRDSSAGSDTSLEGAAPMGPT
# [12] = target: Mitogen-activated protein kinase 7 (Homo sapiens) (UniProt Q13164); assay: ERK5 transactivation activators in reporter cells, primary screen, cell-based, HTS (AID 1508626;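 active = luciferase signal above three times the same-plate solvent-only control wells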;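 also: luciferase driven by Gal4-ERK5 fusion binding five Gal4 sites before minimal TATA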); details: HeLa Gal4-ERK5 transactivation, 18 h, at 5 µM, stronger effect = higher value
# Chain of Mitogen-activated protein kinase 7 (Homo sapiens) (Q13164 whole entry, looked up, the tested form may be a part): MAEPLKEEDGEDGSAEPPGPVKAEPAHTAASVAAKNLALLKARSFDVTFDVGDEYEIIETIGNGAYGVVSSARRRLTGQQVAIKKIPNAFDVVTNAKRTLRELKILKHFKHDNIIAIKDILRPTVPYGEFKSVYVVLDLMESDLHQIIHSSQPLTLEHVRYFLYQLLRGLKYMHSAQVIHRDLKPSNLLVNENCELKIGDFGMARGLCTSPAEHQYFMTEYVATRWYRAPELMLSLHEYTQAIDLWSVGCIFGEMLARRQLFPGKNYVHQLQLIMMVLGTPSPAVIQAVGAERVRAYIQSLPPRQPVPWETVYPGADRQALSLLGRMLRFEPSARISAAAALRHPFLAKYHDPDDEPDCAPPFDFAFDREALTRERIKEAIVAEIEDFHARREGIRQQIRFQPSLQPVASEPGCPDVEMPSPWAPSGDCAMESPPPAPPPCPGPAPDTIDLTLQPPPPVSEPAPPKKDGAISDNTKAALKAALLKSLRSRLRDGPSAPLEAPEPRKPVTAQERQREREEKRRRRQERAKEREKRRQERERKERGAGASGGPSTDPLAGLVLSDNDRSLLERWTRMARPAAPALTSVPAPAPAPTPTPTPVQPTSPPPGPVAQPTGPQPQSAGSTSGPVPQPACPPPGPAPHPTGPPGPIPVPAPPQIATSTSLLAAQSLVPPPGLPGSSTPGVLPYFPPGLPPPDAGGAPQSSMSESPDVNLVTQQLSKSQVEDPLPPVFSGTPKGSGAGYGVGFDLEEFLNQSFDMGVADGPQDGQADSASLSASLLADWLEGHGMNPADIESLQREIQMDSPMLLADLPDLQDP
# [13] = target: ATP-dependent translocase ABCB1 (Homo sapiens) (UniProt P08183); assay: MDR1 (ABCB1) efflux transporter inhibition, cell-based (AID 377; in the data active = fluorescence slope change above about 50%); details: MDR1-expressing cells, fluorescent substrate accumulation slope; stronger effect = higher value; concentration not given here
# Chain of ATP-dependent translocase ABCB1 (Homo sapiens) (P08183 whole entry, looked up): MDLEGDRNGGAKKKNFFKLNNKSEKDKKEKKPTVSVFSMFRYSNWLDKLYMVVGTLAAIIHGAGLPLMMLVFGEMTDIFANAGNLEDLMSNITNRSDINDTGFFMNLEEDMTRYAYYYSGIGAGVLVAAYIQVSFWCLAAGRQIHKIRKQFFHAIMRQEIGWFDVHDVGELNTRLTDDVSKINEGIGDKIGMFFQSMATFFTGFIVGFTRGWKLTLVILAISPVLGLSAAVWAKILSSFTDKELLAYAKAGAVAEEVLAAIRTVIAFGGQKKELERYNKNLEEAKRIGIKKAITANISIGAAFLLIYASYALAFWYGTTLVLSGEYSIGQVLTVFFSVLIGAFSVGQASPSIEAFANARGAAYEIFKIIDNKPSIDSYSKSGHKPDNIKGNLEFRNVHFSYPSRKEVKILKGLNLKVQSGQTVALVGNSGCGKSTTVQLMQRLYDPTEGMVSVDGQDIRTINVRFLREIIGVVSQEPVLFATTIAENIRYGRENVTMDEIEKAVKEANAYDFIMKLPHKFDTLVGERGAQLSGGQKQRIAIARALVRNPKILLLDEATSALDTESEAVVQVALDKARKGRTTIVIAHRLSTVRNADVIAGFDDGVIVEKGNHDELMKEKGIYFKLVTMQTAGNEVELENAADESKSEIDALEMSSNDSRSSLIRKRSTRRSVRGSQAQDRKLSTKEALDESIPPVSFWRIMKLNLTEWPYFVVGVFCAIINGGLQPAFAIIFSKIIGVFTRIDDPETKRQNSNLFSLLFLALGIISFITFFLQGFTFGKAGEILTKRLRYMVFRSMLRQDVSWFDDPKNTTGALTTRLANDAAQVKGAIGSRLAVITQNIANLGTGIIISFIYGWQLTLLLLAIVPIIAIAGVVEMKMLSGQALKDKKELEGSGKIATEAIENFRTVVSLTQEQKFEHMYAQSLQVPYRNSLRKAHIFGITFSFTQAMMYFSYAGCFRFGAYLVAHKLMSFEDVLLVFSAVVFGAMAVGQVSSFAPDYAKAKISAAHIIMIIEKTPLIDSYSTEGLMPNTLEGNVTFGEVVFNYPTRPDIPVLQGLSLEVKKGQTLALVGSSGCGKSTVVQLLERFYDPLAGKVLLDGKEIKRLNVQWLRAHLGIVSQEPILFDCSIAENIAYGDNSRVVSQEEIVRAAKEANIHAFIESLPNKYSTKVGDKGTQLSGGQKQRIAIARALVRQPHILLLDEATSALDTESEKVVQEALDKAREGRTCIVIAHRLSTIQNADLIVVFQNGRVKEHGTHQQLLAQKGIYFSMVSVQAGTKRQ
# [14] = hESC survival regulators, cell-based (AID 493140; call rule not given here;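 also: cells exposed to compounds for four days before counting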); details: human embryonic stem cell survival screen; stronger effect = higher value
# [15] = survival rescue of mitochondrial mutant cells in low glucose, primary screen, MELAS cybrids, Rieske KO mouse fibroblasts, CellTiter-Glo (AID 1508586;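 active = mean z-score across replicates of 1.96 or higher in either the MELAS or the Rieske mutant cell line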;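 also: z relative to plate mean and SD of compound and empty wells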)
# [16] = circadian clock period modulators, cell-based, LOPAC library, luminescence reporter (AID 2774; call rule not given here;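 also: values are relative to mean of DMSO wells on each plate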); details: circadian reporter cells, at 7 µM, actives lie on both sides
# [17] = viability rescue of complex I mutant cybrids, primary screen, cell-based, galactose medium, ATP luminescence (AID 1645843;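 active = z-score of at least 1.8 in each of two replicates, scored against plate mean and spread of sample wells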;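 also: positive z means more ATP and so rescue of galactose-driven cybrid death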); details: complex I mutant cybrid cells, 72 h, stronger effect = higher value
# [18] = stronger effect = lower value, cell number ratio, induced over uninduced
# [19] = measured here: relative caspase fold change +Dox/-Dox
# [20] = measured here: total cells with miR-34 induction, stronger effect = lower value
# [21] = measured here: total cells without miR-34 induction
# [22] = MELAS cybrid survival, CellTiter-Glo 48 h, stronger effect = higher value
# [23] = Rieske KO mouse fibroblast survival, CellTiter-Glo 72 h
compound,measurement,setting,value
O=C1[O][Bi][O]c2ccccc21,parasite load remaining,[1],39.8% (inactive)
same,viability,[1],103%
same,nuclear beta-catenin stimulation,[2]; at 10 µM,0.6% (inactive)
same,nuclear beta-catenin stimulation,"[2]; stimulation, at 2 µM",0.8%
same,insulin secretion stimulation,[3],2.7% (inactive)
same,viability decrease,[4],13.3% (inactive)
same,tube area decrease,[5],-3.4% (inactive)
same,GLP1 secretion stimulation,[6],1.9% (inactive)
same,inhibition of viability,[7],14% (inactive)
same,viability decrease (inhibition),[8],28.1% (inactive)
same,viability decrease (inhibition),[9],3.2% (inactive)
same,fold change,[10]; [18],0.887 (inactive)
same,fold change,[10]; [19],3.11
same,cell count,[10]; [20],12000
same,cell count,[10]; [21],13500
same,remaining NAD,[11],52 nM (active)
same,luciferase signal,[12],60 AU (inactive)
CN1CCN(CCCN2c3ccccc3Sc3ccc(S(=O)(=O)N(C)C)cc32)CC1,fluorescence slope change,[13],52.4% (active)
same,survival,[14],4.08 (inactive)
same,parasite load remaining,[1],35.2% (inactive) and 94.1% (inactive)
same,viability,[1],47.9% and 85.3%
same,nuclear beta-catenin stimulation,[2]; at 10 µM,33.2% (inactive)
same,nuclear beta-catenin stimulation,"[2]; stimulation, at 2 µM",0.3%
same,insulin secretion stimulation,[3],12.3% (inactive)
same,viability decrease,[4],99.5% (active)
same,tube area decrease,[5],108% (active)
same,GLP1 secretion stimulation,[6],-2.9% (inactive)
same,inhibition of viability,[7],99.9% (active)
same,viability decrease (inhibition),[8],103% (active)
same,viability decrease (inhibition),[9],95% (active)
same,fold change,[10]; [18],0.928 (inactive)
same,fold change,[10]; [19],1.43
same,cell count,[10]; [20],7890
same,cell count,[10]; [21],8500
same,z-score,[15]; [22],0.365 (inactive)
same,z-score,[15]; [23],0.522
CCCNC(C)C(=O)Nc1c(C)csc1C(=O)OC (centres undefined),survival,[14],18.4 (inactive)
same,parasite load remaining,[1],137% (inactive)
same,viability,[1],71.1%
same,nuclear beta-catenin stimulation,[2]; at 10 µM,-0.2% (inactive)
same,nuclear beta-catenin stimulation,"[2]; stimulation, at 2 µM",2%
same,insulin secretion stimulation,[3],4.8% (inactive)
same,viability decrease,[4],1.9% (inactive)
same,tube area decrease,[5],5.2% (inactive)
same,GLP1 secretion stimulation,[6],-3.4% (inactive)
same,inhibition of viability,[7],8.5% (inactive)
same,viability decrease (inhibition),[8],2.2% (inactive)
same,viability decrease (inhibition),[9],2.2% (inactive)
same,fold change,[10]; [18],0.925 (inactive) and 0.913 (inactive)
same,fold change,[10]; [19],0.61 and 0.602
same,cell count,[10]; [20],8960 and 8560
same,cell count,[10]; [21],9680 and 9380
same,z-score,[15]; [22],-0.278 (inactive) and -0.744 (inactive)
same,z-score,[15]; [23],-0.148 and -0.857
OCc1ccccn1,nuclear beta-catenin stimulation,[2]; at 10 µM,-1% (inactive)
same,nuclear beta-catenin stimulation,"[2]; stimulation, at 2 µM",0.3%
same,insulin secretion stimulation,[3],0% (inactive)
same,viability decrease,[4],4.8% (inactive)
same,tube area decrease,[5],-15.2% (inactive)
same,GLP1 secretion stimulation,[6],-2.9% (inactive)
same,inhibition of viability,[7],-23.7% (inactive)
same,viability decrease (inhibition),[8],30.6% (active)
same,viability decrease (inhibition),[9],-10.2% (inactive)
same,fold change,[10]; [18],0.898 (inactive)
same,fold change,[10]; [19],0.701
same,cell count,[10]; [20],8220
same,cell count,[10]; [21],9160
same,remaining NAD,[11],10 nM (inactive)
CCc1cccc(CC)c1NC(=O)CN(CC(=O)O)CC(=O)O,fluorescence slope change,[13],-10% (inactive)
same,survival,[14],10.9 (inactive)
same,parasite load remaining,[1],77.8% (inactive) and 89.7% (inactive)
same,viability,[1],111% and 80.2%
same,nuclear beta-catenin stimulation,[2]; at 10 µM,-0.2% (inactive)
same,nuclear beta-catenin stimulation,"[2]; stimulation, at 2 µM",0.2%
same,insulin secretion stimulation,[3],-1.7% (inactive)
same,viability decrease,[4],-8.7% (inactive)
same,tube area decrease,[5],7.4% (inactive)
same,GLP1 secretion stimulation,[6],-0.1% (inactive)
same,inhibition of viability,[7],12% (inactive)
same,viability decrease (inhibition),[8],39.7% (inactive)
same,viability decrease (inhibition),[9],1.77% (inactive)
same,fold change,[10]; [18],0.877 (inactive)
same,fold change,[10]; [19],1.63
same,cell count,[10]; [20],9160
same,cell count,[10]; [21],10400
same,z-score,[15]; [22],0.304 (inactive)
same,z-score,[15]; [23],0.0436
CC(C)NC[C@@H](O)COc1ccc(CC(N)=O)cc1,period change,[16],0.075 h (inactive)
same,survival,[14],2.17 (inactive)
same,parasite load remaining,[1],88.2% (inactive)
same,viability,[1],111%
same,nuclear beta-catenin stimulation,[2]; at 10 µM,0.1% (inactive)
same,nuclear beta-catenin stimulation,"[2]; stimulation, at 2 µM",1.2%
same,insulin secretion stimulation,[3],-1.9% (inactive)
same,viability decrease,[4],-4.35% (inactive)
same,tube area decrease,[5],-23.3% (inactive)
same,GLP1 secretion stimulation,[6],3.3% (inactive)
same,inhibition of viability,[7],1.1% (inactive)
same,viability decrease (inhibition),[8],11.3% (inactive)
same,viability decrease (inhibition),[9],-7% (inactive)
same,fold change,[10]; [18],0.872 (inactive)
same,fold change,[10]; [19],1.15
same,cell count,[10]; [20],9650
same,cell count,[10]; [21],11100
same,z-score,[15]; [22],0.458 (inactive)
same,z-score,[15]; [23],-0.0401
C1CCN2C[C@@H]3C[C@@H](CN4CCCC[C@@H]34)[C@H]2C1,fluorescence slope change,[13],10.6% (inactive)
same,parasite load remaining,[1],47.2% (inactive)
same,viability,[1],113%
same,nuclear beta-catenin stimulation,[2]; at 10 µM,-0.4% (inactive)
same,nuclear beta-catenin stimulation,"[2]; stimulation, at 2 µM",-0.5%
same,insulin secretion stimulation,[3],15.2% (inactive)
same,viability decrease,[4],5.9% (inactive)
same,tube area decrease,[5],-8.8% (inactive)
same,GLP1 secretion stimulation,[6],1.2% (inactive)
same,inhibition of viability,[7],22.6% (inactive)
same,viability decrease (inhibition),[8],3.2% (inactive)
same,viability decrease (inhibition),[9],4.2% (inactive)
same,fold change,[10]; [18],0.853 (inactive)
same,fold change,[10]; [19],1.2
same,cell count,[10]; [20],8930
same,cell count,[10]; [21],10500
same,remaining NAD,[11],10 nM (inactive)
same,luciferase signal,[12],60 AU (inactive)
COc1ccccc1Oc1c(NS(=O)(=O)c2ccc(C(C)(C)C)cc2)nc(-c2ncccn2)nc1OCCO,parasite load remaining,[1],23% (inactive)
same,viability,[1],71%
same,nuclear beta-catenin stimulation,[2]; at 10 µM,-2.1% (inactive)
same,nuclear beta-catenin stimulation,"[2]; stimulation, at 2 µM",0.8%
same,insulin secretion stimulation,[3],7% (inactive)
same,viability decrease,[4],-5.8% (inactive)
same,tube area decrease,[5],4.9% (inactive)
same,GLP1 secretion stimulation,[6],0.2% (inactive)
same,inhibition of viability,[7],12.9% (inactive)
same,viability decrease (inhibition),[8],81.4% (active)
same,viability decrease (inhibition),[9],16.8% (inactive)
same,fold change,[10]; [18],0.921 (inactive) and 0.93 (inactive) and 0.843 (inactive)
same,fold change,[10]; [19],1.38 and 0.578 and 1.32
same,cell count,[10]; [20],8280 and 8370 and 9010
same,cell count,[10]; [21],8980 and 9000 and 10700
same,z-score,[17],0.365 (inactive)
CC(C(=O)O)c1ccc(C(=O)c2ccccc2)s1 (centres undefined),survival,[14],11.3 (inactive)
same,parasite load remaining,[1],86.4% (inactive) and 106% (inactive)
same,viability,[1],112% and 75.4%
same,nuclear beta-catenin stimulation,[2]; at 10 µM,0.5% (inactive)
same,nuclear beta-catenin stimulation,"[2]; stimulation, at 2 µM",0.1%
same,insulin secretion stimulation,[3],-2% (inactive)
same,viability decrease,[4],4.35% (inactive)
same,tube area decrease,[5],4% (inactive)
same,GLP1 secretion stimulation,[6],-4.7% (inactive)
same,inhibition of viability,[7],7.4% (inactive)
same,viability decrease (inhibition),[8],37.4% (inactive)
same,viability decrease (inhibition),[9],10.6% (inactive)
same,fold change,[10]; [18],0.849 (inactive)
same,fold change,[10]; [19],1.29
same,cell count,[10]; [20],9200
same,cell count,[10]; [21],10800
same,z-score,[15]; [22],-0.736 (inactive)
same,z-score,[15]; [23],-0.23
CCOCCn1c(N2CCCN(C)CC2)nc2ccccc21,nuclear beta-catenin stimulation,[2]; at 10 µM,-1.8% (inactive)
same,nuclear beta-catenin stimulation,"[2]; stimulation, at 2 µM",1%
same,insulin secretion stimulation,[3],4.3% (inactive)
same,viability decrease,[4],-10.6% (inactive)
same,tube area decrease,[5],3.4% (inactive)
same,GLP1 secretion stimulation,[6],-2.3% (inactive)
same,inhibition of viability,[7],8.5% (inactive)
same,viability decrease (inhibition),[8],6% (inactive)
same,viability decrease (inhibition),[9],-4.3% (inactive)
same,z-score,[15]; [22],0.35 (inactive)
same,z-score,[15]; [23],-0.184
